Assay outcomes (PubChem BioAssay)
HTT ATP protect = cytoprotection in Huntington HTT-Q103 PC12 cell model. AID 1471. Potency, µM (doses to about 56.4 µM), actives largely listed as activators. 230,000 compounds, 0.14% hits. PC12 HTT-Q103 induced, cytoprotection, ATP luminescence, 40 h; note: nearly all actives have a fitted effect of over 45% in size
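PC12 cells stably carrying ecdysone-inducible Htt exon 1 (Q103)–GFP were induced with 100 nM tebufenozide (final) alongside library compounds in a dose series. Cytoprotection was scored as retained ATP by ATPlite luminescence.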
TGFb inhibitor = TGF-b pathway inhibition; AID 588855; 410,000 compounds, 1.2% hits; HepG2 CAGA-GFP TGF-b/SMAD3 reporter, GFP fluorescence, 18 h; TGF-beta stimulated, 500 pg/mL final; Potency, µM (highest dose often 46.1 µM), most hits filed as inhibitors; note: nearly all actives have a fitted effect of over 65% in size
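HEPG2 CAGA-GFP reporter cells (1000/well, DMEM with 1% FBS) received compounds, then recombinant TGF-beta at 500 pg/mL final for 18 hours at 37 degrees C. Per-cell GFP summed per well was normalised to unstimulated and stimulated DMSO controls before curve fitting.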
ATXN viability = viability counter-screen for ATXN expression inhibitors | S2 cells (HEK-293 line with an ATXN2-luciferase reporter) viability, CellTiter-Fluor protease fluorescence, 24 h | 400,000 compounds, 0.49% hits | Potency, µM (highest dose often 56.7 µM), actives largely listed as cytotoxic; note: nearly all actives have a fitted effect of over 40% in size
HepG2 viability = HepG2 cytotoxicity, counter-screen for TGF-b inhibitors | HepG2 CAGA-GFP viability, ATP luminescence, 18 h | AID 588856 | 410,000 compounds, 0.76% hits | Potency, µM (titrated, usually from 46.1 µM), usual class: cytotoxic
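HepG2 CAGA-GFP cells (1000/well, DMEM with 1% FBS) received compound, then TGF-beta at 500 pg/mL final, and were incubated 18 hours at 37 degrees C. Viability was read by CellTiter-Glo luminescence. Media-only wells were set as complete cell-killing and DMSO as no toxicity.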
HttQ103 aggreg = inhibitors of mutant huntingtin aggregate formation in PC12 cells | 220,000 compounds, 1.1% hits | PC12 HttQ103-GFP aggregates, Acumen cytometry, 40 h | Potency, µM (series often up to 46.1 µM), hits mostly inhibitors | AID 1688; note: nearly all actives have a fitted effect of over 60% in size
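Compounds (qHTS titration) were added to PC12 cells expressing an ecdysone-driven HTT exon 1 Q103–GFP fusion after induction with 100 nM tebufenozide. Aggregate formation was measured as GFP objects in cell lysates.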
ATXN2 expr inh = inhibitors of ATXN2 expression; 360,000 compounds, 0.72% hits; AID 1745845; Potency, µM (series often up to 57 µM), hits mostly inhibitors; HEK-293 ATXN2-luciferase reporter, luminescence, 24 h; note: nearly all actives have a fitted effect of over 55% in size
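qHTS (up to 57 uM final) was run with 24 h compound exposure of reporter cells at 37 °C. Each well was multiplexed: SteadyGlo luminescence measured ATXN2-luciferase expression after a fluorogenic Gly-Phe-AFC viability readout (25 uM final).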
Large screens that a line does not name were inactive; ! = repeats disagree. Rows were chosen to be rich in hits. Some 2.8% of all compounds tested hit in one or more screens of this group. Calls come from the whole dose curve; as a rule, active = well fitted curve in the direction sought with a large enough effect; inconclusive = small, poorly fitted or top-dose-only effect, or another doubt; inactive = no such curve, though single readings can be large; an effect the other way counts as inactive or inconclusive.

O=C(CCC1N=C2c3ccccc3N=C(SCc3cccc(Cl)c3)N2C1=O)N1CCN(c2ccccc2)CC1 (stereo unspecified)	TGFb inhibitor 10µM, ATXN viability inconclusive (no result: HTT ATP protect, HttQ103 aggreg)
CC(C)c1c(C(=O)NC(c2cccnc2)C(F)(F)F)cnn1-c1nccc(-c2cccs2)n1 (stereo unspecified)	none (no result: HTT ATP protect, TGFb inhibitor, HepG2 viability, HttQ103 aggreg, ATXN2 expr inh)
CCCCNC(C)(C)[P+](=O)O	none (no result: HTT ATP protect, TGFb inhibitor, HepG2 viability, HttQ103 aggreg, ATXN2 expr inh)
COc1cc(OC)c(OC)cc1CNC(C)C(O)c1ccccc1 (stereo unspecified)	none
Clc1ccc(C(Cn2ccnc2)OCc2csc3c(Cl)cccc23)c(Cl)c1 (stereo unspecified)	TGFb inhibitor inconclusive, ATXN2 expr inh 22µM (no result: HTT ATP protect, ATXN viability, HttQ103 aggreg)
CC(=O)OC1CC2(O)C3CCC4CC(O)CCC4(C)C3CCC2(C)C1C1=CC(=O)OC1 (stereo unspecified)	TGFb inhibitor 2µM, ATXN viability inconclusive, ATXN2 expr inh 0.32µM (no result: HTT ATP protect, HttQ103 aggreg)
CCCCCCCCCCCC[N+](C)(C)CCOc1ccccc1	ATXN viability inconclusive, HttQ103 aggreg inconclusive, ATXN2 expr inh 32µM (no result: TGFb inhibitor, HepG2 viability)
CN1CCC(N(C)c2nc(-c3ccc([N+](=O)[O-])cc3)nc3ccccc23)CC1	TGFb inhibitor inconclusive
CO[C@@H]1CC=C2CCN3CCC4=C(CC(=O)OC4)[C@]23C1	none (no result: TGFb inhibitor, ATXN viability, HepG2 viability, HttQ103 aggreg, ATXN2 expr inh)
N[C@H](CCl)C(=O)O	none (no result: TGFb inhibitor, ATXN viability, HepG2 viability, HttQ103 aggreg, ATXN2 expr inh)
CC(=O)OC1CC(OC2C(O)CC(OC3C(O)CC(OC4CCC5(C)C(CCC6C5CCC5(C)C(C7=CC(=O)OC7)C(O)CC65O)C4)OC3C)OC2C)OC(C)C1OC1OC(CO)C(O)C(O)C1O (stereo unspecified)	TGFb inhibitor 2µM (no result: HTT ATP protect, HttQ103 aggreg)
CCOC(=O)[C@]12Cc3cc(Cl)ccc3[C@H]1N(C1CCCCC1)C(=O)c1ccccc12	ATXN viability 3.5µM, ATXN2 expr inh 3.2µM (no result: HTT ATP protect, TGFb inhibitor, HepG2 viability, HttQ103 aggreg)
Cc1ccc(C)c(S(=O)(=O)Nc2ccc3c(c2)CCCN3C(=O)c2cccs2)c1	TGFb inhibitor 11µM, ATXN2 expr inh inconclusive (no result: HTT ATP protect, ATXN viability, HttQ103 aggreg)
CC(C)N[C@@H](C)Cc1ccc(I)cc1	none (no result: TGFb inhibitor, ATXN viability, HepG2 viability, HttQ103 aggreg, ATXN2 expr inh)
CCOC(=O)[C@]12Cc3cc(Cl)ccc3[C@H]1N(C(C)C)C(=O)c1ccccc12	ATXN viability 6.3µM, ATXN2 expr inh 5.6µM (no result: HTT ATP protect, TGFb inhibitor, HepG2 viability, HttQ103 aggreg)
CC(=Cc1csc(C)n1)[C@@H]1C[C@H]2O[C@@H]2CCC[C@H](C)[C@@H](O)[C@@H](C)C(=O)C(C)(C)[C@@H](O)CC(=O)O1	none (no result: HTT ATP protect, TGFb inhibitor, ATXN viability, HepG2 viability, HttQ103 aggreg)
COc1ccccc1CNC(=O)CCC1N=C2c3ccccc3N=C(SCc3cccc(Cl)c3)N2C1=O (stereo unspecified)	TGFb inhibitor inconclusive (no result: HTT ATP protect, ATXN viability, HttQ103 aggreg, ATXN2 expr inh)
C[C@@H]1O[C@H](O[C@@H]2CC[C@@]3(C=O)[C@H]4CC[C@@]5(C)[C@@H](C6=CC(=O)OC6)CC[C@@]5(O)[C@@H]4CC[C@]3(O)C2)C[C@H](O)[C@@H]1O	none (no result: TGFb inhibitor, ATXN viability, HepG2 viability, HttQ103 aggreg, ATXN2 expr inh)
CCOC(=O)[C@]12Cc3cc(OC)ccc3[C@H]1N(C1CCCCC1)C(=O)c1ccccc12	ATXN viability 7.1µM, ATXN2 expr inh 4.5µM (no result: HTT ATP protect, TGFb inhibitor, HepG2 viability, HttQ103 aggreg)
C[C@@]12CC[C@H](O)C[C@@H]1CC[C@H]1[C@H]2CC[C@@]2(C)[C@@H](C3=CC(=O)OC3)CC[C@]12O	none (no result: TGFb inhibitor, ATXN viability, HepG2 viability, HttQ103 aggreg, ATXN2 expr inh)
O=CN1C[C@H]2C[C@@H](C1)c1cccc(=O)n1C2	none (no result: TGFb inhibitor, ATXN viability, HepG2 viability, HttQ103 aggreg, ATXN2 expr inh)
CC1CCCC(C)N1/N=C/c1c[nH]c2ccc(Br)cc12 (stereo unspecified)	TGFb inhibitor inconclusive, HepG2 viability 18µM, HttQ103 aggreg inconclusive
O=C(CCl)c1ccc(Cl)cc1Cl	ATXN viability 11µM!, ATXN2 expr inh inconclusive (no result: TGFb inhibitor, HepG2 viability, HttQ103 aggreg)
C[C@H](N)c1cccc(Cl)c1Cl	none (no result: TGFb inhibitor, ATXN viability, HepG2 viability, HttQ103 aggreg, ATXN2 expr inh)
COc1cccc(CN(C)C[C@@H]2OCc3ccccc3-c3c(n(C)c4ccccc34)C(=O)N([C@@H](C)CO)C[C@H]2C)c1	TGFb inhibitor inconclusive, ATXN viability 28µM, HepG2 viability 20µM, ATXN2 expr inh inconclusive (no result: HTT ATP protect, HttQ103 aggreg)
CN(CC1COc2ccccc2O1)c1nc(-c2cccnc2)nc2ccccc12 (stereo unspecified)	HTT ATP protect inconclusive, TGFb inhibitor inconclusive, HepG2 viability 5µM
CC(O)=C(C#N)C(=O)Nc1cc(Br)ccc1Br	none (no result: HTT ATP protect, TGFb inhibitor, ATXN viability, HepG2 viability, HttQ103 aggreg)
CCC(=O)C(CCN(C)C)(c1ccccc1)c1ccccc1	none (no result: HTT ATP protect, TGFb inhibitor, HepG2 viability, HttQ103 aggreg)
COC(=O)C1=C(c2ccc(Cl)c(C(F)(F)F)c2)C[C@@H]2CC[C@H]1N2C(=O)N1CCCC1	none (no result: HTT ATP protect, HttQ103 aggreg)
CCN1CCN(c2ncnc3ccc(Br)cc23)CC1	HttQ103 aggreg 7.1µM
Cc1oc(-c2ccccc2Cl)nc1CN1C(=O)CN=C(c2ccccc2)c2ccccc21	TGFb inhibitor 16µM, ATXN viability inconclusive (no result: HTT ATP protect)
CCOC(=O)[C@]12Cc3cc(Cl)ccc3[C@H]1N(CC(=O)OC)C(=O)c1ccccc12	ATXN viability 7.9µM, ATXN2 expr inh 7.1µM (no result: HTT ATP protect, TGFb inhibitor, HepG2 viability, HttQ103 aggreg)
